Assay results reported in the supplement of paper PMC8728848.
The full list was thinned out, with the strongest signals kept by preference.

Tests used:
Assay in all cases: glycan array binding signal (z-score within array); higher = stronger binding
[1] = molecular target: Gal(a1-2)Gal; conditions: glycan notation: IUPAC condensed, linker removed; mutation: F355A
Procedure, shortened: (§1)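 Glycan array data came from 3228 arrays in the Consortium for Functional Glycomics database, and only arrays with an available protein sequence were kept. Glycan names were put into IUPAC-condensed notation, and columns mapping to the same glycan were averaged. The binding signal is a within-array Z-score, averaged across arrays of one protein sequence run at different concentrations or buffers and across linkers. A negative Z-score can be read as non-binding.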

[2] = molecular target: Gal(a1-3)Gal(b1-4)Glc; conditions: glycan notation: IUPAC condensed, linker removed; mutation: F355A
Procedure, shortened: as §1

[3] = molecular target: Gal(a1-3)GalNAc; conditions: glycan notation: IUPAC condensed, linker removed; mutation: F355A
Procedure, shortened: as §1

[4] = molecular target: Gal(b1-4)GlcNAc(b1-2)Man(a1-3)[Gal(b1-4)GlcNAc(b1-2)Man(a1-6)]Man(b1-4)GlcNAc(b1-4)GlcNAc; conditions: glycan notation: IUPAC condensed, linker removed; mutation: F355A
Procedure, shortened: as §1

[5] = molecular target: GalNAc(b1-3)Gal(a1-4)Gal(b1-4)GlcNAc; conditions: glycan notation: IUPAC condensed, linker removed; mutation: F355A
Procedure, shortened: as §1

[6] = molecular target: GlcNAc(a1-6)Gal(b1-4)GlcNAc; conditions: glycan notation: IUPAC condensed, linker removed; mutation: F355A
Procedure, shortened: as §1

[7] = molecular target: GlcNAc(b1-4)Gal(b1-4)GlcNAc; conditions: glycan notation: IUPAC condensed, linker removed; mutation: F355A
Procedure, shortened: as §1

[8] = molecular target: GlcNAc(b1-4)GlcNAc(b1-4)GlcNAc; conditions: glycan notation: IUPAC condensed, linker removed; mutation: F355A
Procedure, shortened: as §1

[9] = molecular target: GlcNAc(b1-4)GlcNAc(b1-4)GlcNAc(b1-4)GlcNAc(b1-4)GlcNAc; conditions: glycan notation: IUPAC condensed, linker removed; mutation: F355A
Procedure, shortened: as §1

[10] = molecular target: Kdn(a2-3)Gal(b1-4)GlcNAc; conditions: glycan notation: IUPAC condensed, linker removed; mutation: F355A
Procedure, shortened: as §1

[11] = molecular target: Man(a1-2)Man(a1-2)Man(a1-6)[Man(a1-3)]Man; conditions: glycan notation: IUPAC condensed, linker removed; mutation: F355A
Procedure, shortened: as §1

[12] = molecular target: Man(a1-2)Man(a1-3)[Man(a1-2)Man(a1-6)]Man; conditions: glycan notation: IUPAC condensed, linker removed
Procedure, shortened: as §1

[13] = molecular target: Man(a1-2)Man(a1-3)[Man(a1-2)Man(a1-6)]Man(a1-6)[Man(a1-2)Man(a1-2)Man(a1-3)]Man; conditions: glycan notation: IUPAC condensed, linker removed; mutation: F355A
Procedure, shortened: as §1

[14] = molecular target: Man(a1-2)Man(a1-6)[Man(a1-3)]Man(a1-6)[Man(a1-2)Man(a1-2)Man(a1-3)]Man(b1-4)GlcNAc(b1-4)GlcNAc; conditions: glycan notation: IUPAC condensed, linker removed; mutation: F355A
Procedure, shortened: as §1

[15] = molecular target: Man(a1-3)[Man(a1-6)]Man(a1-6)[Man(a1-2)Man(a1-3)]Man(b1-4)GlcNAc(b1-4)GlcNAc; conditions: glycan notation: IUPAC condensed, linker removed; mutation: F355A
Procedure, shortened: as §1

[16] = molecular target: Man(a1-3)[Man(a1-6)]Man(a1-6)[Man(a1-3)]Man; conditions: glycan notation: IUPAC condensed, linker removed; mutation: F355A
Procedure, shortened: as §1

[17] = molecular target: Man(a1-3)[Man(a1-6)]Man(a1-6)[Man(a1-3)]Man(b1-4)GlcNAc(b1-4)GlcNAc; conditions: glycan notation: IUPAC condensed, linker removed; mutation: F355A
Procedure, shortened: as §1

[18] = molecular target: Neu5Ac(a2-6)Gal(b1-4)GlcNAc(b1-2)Man(a1-6)[Gal(b1-4)GlcNAc(b1-2)Man(a1-3)]Man(b1-4)GlcNAc(b1-4)GlcNAc; conditions: glycan notation: IUPAC condensed, linker removed; mutation: F355A
Procedure, shortened: as §1

[19] = molecular target: Neu5Gc(a2-3)Gal(b1-4)[Fuc(a1-3)]GlcNAc; conditions: glycan notation: IUPAC condensed, linker removed; mutation: F355A
Procedure, shortened: as §1

[20] = molecular target: Gal(b1-3)[GlcNAc(b1-6)]GalNAc; conditions: glycan notation: IUPAC condensed, linker removed
Procedure, shortened: as §1

[21] = molecular target: Gal(b1-4)GlcNAc(b1-3)Gal(b1-4)GlcNAc(b1-3)Gal(b1-4)GlcNAc; conditions: glycan notation: IUPAC condensed, linker removed
Procedure, shortened: as §1

[22] = molecular target: Gal3S(b1-4)Glc; conditions: glycan notation: IUPAC condensed, linker removed
Procedure, shortened: as §1

[23] = molecular target: Gal6S(b1-4)Glc; conditions: glycan notation: IUPAC condensed, linker removed
Procedure, shortened: as §1

[24] = molecular target: Glc(a1-4)Glc; conditions: glycan notation: IUPAC condensed, linker removed
Procedure, shortened: as §1

[25] = molecular target: Glc(b1-6)Glc; conditions: glycan notation: IUPAC condensed, linker removed
Procedure, shortened: as §1

[26] = molecular target: GlcNAc(b1-2)Gal(b1-3)GalNAc; conditions: glycan notation: IUPAC condensed, linker removed
Procedure, shortened: as §1

[27] = molecular target: Man(a1-2)Man(a1-3)Man; conditions: glycan notation: IUPAC condensed, linker removed
Procedure, shortened: as §1

[28] = molecular target: Neu5Ac(a2-3)Gal(b1-3)[Neu5Ac(a2-3)Gal(b1-4)]GlcNAc; conditions: glycan notation: IUPAC condensed, linker removed
Procedure, shortened: as §1

[29] = molecular target: Neu5Ac(a2-3)[GalNAc(b1-4)]Gal(b1-4)GlcNAc; conditions: glycan notation: IUPAC condensed, linker removed
Procedure, shortened: as §1

[30] = molecular target: Neu5Ac(a2-3)[Neu5Ac(a2-6)]GalNAc; conditions: glycan notation: IUPAC condensed, linker removed
Procedure, shortened: as §1

Binder | glycan array binding signal (z-score) [1] | glycan array binding signal (z-score) [2] | glycan array binding signal (z-score) [3] | glycan array binding signal (z-score) [4] | glycan array binding signal (z-score) [5] | glycan array binding signal (z-score) [6] | glycan array binding signal (z-score) [7] | glycan array binding signal (z-score) [8] | glycan array binding signal (z-score) [9] | glycan array binding signal (z-score) [10] | glycan array binding signal (z-score) [11] | glycan array binding signal (z-score) ([12]; mutation: F355A) | glycan array binding signal (z-score) [13] | glycan array binding signal (z-score) [14] | glycan array binding signal (z-score) [15] | glycan array binding signal (z-score) [16] | glycan array binding signal (z-score) [17] | glycan array binding signal (z-score) [18] | glycan array binding signal (z-score) [19] | glycan array binding signal (z-score) [20] | glycan array binding signal (z-score) [21] | glycan array binding signal (z-score) [22] | glycan array binding signal (z-score) [23] | glycan array binding signal (z-score) [24] | glycan array binding signal (z-score) [25] | glycan array binding signal (z-score) [26] | glycan array binding signal (z-score) [27] | glycan array binding signal (z-score) [12] | glycan array binding signal (z-score) [28] | glycan array binding signal (z-score) [29] | glycan array binding signal (z-score) [30]
Surfactant Protein D (Human); Neck + Carbohydrate Recognition Domain (NCRD) (Homo sapiens) (protein) MLLFLLSALVLLTQPLGYLEAEMKTYSHRTMPSACTLVMCSSVESGLPGRDRDGREGPRGEKGDPGLPGAAGQAGMPGQAGPVGPKGDNGSVGEPGPKGDTGPSGPPGPPGVPGPAGREGALGKQGNIGPQGKPGPKGEAGPKGEVGAPGMQGSAGARGLAGPKGERGVPGERGVPGNTGAAGSAGAMGPQGSPGARGPPGLKGDKGIPGDKGAKGESGLPDVASLRQQVEALQGQVQHLQAAFSQYKKVELFPNGQSVGEKIFKTAQFVKPFTEAQLLCTQAGGQLASPRSAAENAALQQLVVAKNEAAFLSMTDSKTEGKFTYPTGESLVYSNWAPGEPNDDGGSEDCVEIFTNGKWNDRACGEKRLVVCEA | -0.16 | -0.099 | -0.129 | -0.104 | -0.138 | -0.164 | -0.146 | -0.155 | -0.122 | -0.072 | 2.74 | 4.68 | 15 | 1.59 | 2.15 | 5.56 | 2.12 | -0.15 | -0.145 |  |  |  |  |  |  |  |  |  |  |  | 
Hip/Pap (Homo sapiens), Q06141 (protein) MLPPMALPSVSWMLLSCLMLLSQVQGEEPQRELPSARIRCPKGSKAYGSHCYALFLSPKSWTDADLACQKRPSGNLVSVLSGAEGSFVSSLVKSIGNSYSYVWIGLHDPTQGTEPNGEGWEWSSSDVMNYFAWERNPSTISSPGHCASLSRSTAFLRWKDYNCNVRLPYVCKFTD |  |  |  |  |  |  |  |  |  |  |  |  |  |  |  |  |  |  |  | -0.159 | -0.173 | 0.278 | -0.162 | 0.806 | 0.091 | -0.099 | -0.027 | 0.58 | 0.71 | -0.173 | -0.168
